The panel holds about 83,000 compounds, 20% with a hit somewhere; the sample as a whole holds those more often.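 48-hour exposure, single concentration, 96-well plates; percent growth endpoint where 0 means no net growth. Active: below 10.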 Calls of active or inactive are those of the source.
How the values were obtained:
Assay in all cases: NCI-60 one-dose screen, 48 h (100 = growth as untreated, 0 = no growth, -100 = all killed)
Details in all cases: 10 µM unless noted
NCI/ADR-RES ovarian = test system: NCI/ADR-RES ovarian
T-47D breast = test system: T-47D breast
BT-549 breast = test system: BT-549 breast
MDA-MB-435 melanoma = test system: MDA-MB-435 melanoma
SW-620 colon = test system: SW-620 colon
MCF7 breast = test system: MCF7 breast
HCT-116 colon = test system: HCT-116 colon
HCC-2998 colon = test system: HCC-2998 colon
KM12 colon = test system: KM12 colon

Measured: growth

COC(=O)[C@@H](C)C[C@H](Cc1ccccc1)NC(=O)c1csc([C@@H](C[C@H](C(C)C)N(C)C(=O)C2(NC(=O)[C@H]3CCCCN3C)CC2)OC(C)=O)n1
inactive: NCI/ADR-RES ovarian 61.8% | T-47D breast 51.5% | BT-549 breast 12.8% | SW-620 colon 22.2% | MCF7 breast 18.9%
active: MDA-MB-435 melanoma -28.8% | HCT-116 colon 0.459% | HCC-2998 colon -2.95% | KM12 colon 5.25%

O=C1OCCC1Br (stereo unspecified)
inactive: NCI/ADR-RES ovarian 106% | T-47D breast 105% | BT-549 breast 85.3% | MDA-MB-435 melanoma 103% | SW-620 colon 103% | MCF7 breast 101% | HCT-116 colon 103% | HCC-2998 colon 102% | KM12 colon 108%

COc1ccc(/C=C\c2cc(OC)c(OC)c(OC)c2)c(NS(=O)(=O)c2ccc(Cl)cc2)c1O
active: NCI/ADR-RES ovarian -7.04% | MDA-MB-435 melanoma -48% | HCT-116 colon 6.81% | KM12 colon 1.25%
inactive: T-47D breast 84.7% | BT-549 breast 58.2% | SW-620 colon 27% | MCF7 breast 12.7% | HCC-2998 colon 12.7%

O=P1(NCCCl)OCCCN1CCCl (stereo unspecified)
inactive: NCI/ADR-RES ovarian 110% | T-47D breast 105% | BT-549 breast 104% | MDA-MB-435 melanoma 107% | SW-620 colon 98% | MCF7 breast 101% | HCT-116 colon 106% | HCC-2998 colon 107% | KM12 colon 103%

C=CC1=C[C@@H]2[C@@H]3O[C@]4(CC[C@H](O4)[C@@H](C)C[C@@H](O)C3=O)C[C@H](O)C3=NCC[C@@]32CC1
active: NCI/ADR-RES ovarian -15.3% | T-47D breast -14.6% | BT-549 breast -31.9% | MDA-MB-435 melanoma -92.9% | SW-620 colon -11.3% | MCF7 breast -11.8% | HCT-116 colon -22.8% | HCC-2998 colon -81.2% | KM12 colon -33.4%

CCOC(=O)c1c(C)n(Cc2ccccc2)c2cc(CN(C)C)c(O)cc12
inactive: NCI/ADR-RES ovarian 63.5% | T-47D breast 61.1% | BT-549 breast 64.7% | MDA-MB-435 melanoma 80.3% | SW-620 colon 63% | MCF7 breast 55.3% | HCT-116 colon 51.7% | HCC-2998 colon 55.4% | KM12 colon 76.5%

CCOP1(=O)CC(C)=C(Cl)C(P(=O)(OCC)OCC)C1 (stereo unspecified)
inactive: NCI/ADR-RES ovarian 85.8% | T-47D breast 96.4% | BT-549 breast 112% | MDA-MB-435 melanoma 114% | SW-620 colon 97.3% | MCF7 breast 99.7% | HCT-116 colon 107% | HCC-2998 colon 86.3% | KM12 colon 114%

COc1cc(/C=C/[N+](=O)[O-])c([N+](=O)[O-])cc1OC
inactive: NCI/ADR-RES ovarian 13.5% | T-47D breast 16.5% | BT-549 breast 87.3% | MDA-MB-435 melanoma 14% | HCC-2998 colon 86.3% | KM12 colon 18.5%
active: SW-620 colon -57.3% | MCF7 breast 8.83% | HCT-116 colon -62.4%

COC1OC(CO)C(O)C(O)[CH]1[Hg][O]C(C)=O (stereo unspecified)
inactive: NCI/ADR-RES ovarian 92.4% | T-47D breast 63.8% | BT-549 breast 103% | MDA-MB-435 melanoma 93.7% | SW-620 colon 89% | MCF7 breast 53.2% | HCT-116 colon 102% | HCC-2998 colon 106% | KM12 colon 94.5%

NC(CCl)CCl
active: T-47D breast -100%
inactive: NCI/ADR-RES ovarian 105% | BT-549 breast 107% | MDA-MB-435 melanoma 89.2% | SW-620 colon 102% | MCF7 breast 96.5% | HCT-116 colon 107% | HCC-2998 colon 101% | KM12 colon 99.5%

CCCCCCCCCCCCCCCCCC1OC[C@H](COC(=O)O[C@@H](C(=O)O[C@H]2C[C@@]3(O)[C@@H](OC(=O)c4ccccc4)[C@@H]4[C@]5(OC(C)=O)CO[C@@H]5C[C@H](O)[C@@]4(C)C(=O)[C@H](OC(C)=O)C(=C2C)C3(C)C)[C@@H](NC(=O)c2ccccc2)c2ccccc2)O1 (stereo partly specified)
inactive: NCI/ADR-RES ovarian 103% | T-47D breast 50.4% | BT-549 breast 53.8% | SW-620 colon 46.9% | MCF7 breast 25.9% | HCT-116 colon 17.8% | HCC-2998 colon 54.1% | KM12 colon 26.4%
active: MDA-MB-435 melanoma -29.7%

O=[N+]([O-])c1cc([N+](=O)[O-])c(Nn2c3ccccc3c3ccccc32)c([N+](=O)[O-])c1
active: NCI/ADR-RES ovarian 7.52% | T-47D breast -17.3% | BT-549 breast -27.4% | MDA-MB-435 melanoma 0.936% | MCF7 breast 2.34% | HCT-116 colon -10.1% | HCC-2998 colon 1.54% | KM12 colon 4.34%
inactive: SW-620 colon 11.1%

COC(=O)[C@@H](C)C[C@H](Cc1ccccc1)NC(=O)c1nc([C@@H](C[C@H](C(C)C)N(C)C(=O)[C@@H](NC(=O)[C@H]2CCCCN2C)C(C)C)OC(C)=O)sc1C(C)C
active: NCI/ADR-RES ovarian 8.7% | BT-549 breast -35.6% | MDA-MB-435 melanoma -46.8% | HCT-116 colon -5.54% | HCC-2998 colon 3.15% | KM12 colon 1.85%
inactive: T-47D breast 53.1% | SW-620 colon 24.9% | MCF7 breast 18.3%

COC(=O)[C@@H](C[C@H](Cc1ccccc1)NC(=O)c1csc([C@@H](C[C@H](C(C)C)N(C)C(=O)[C@@H](NC(=O)[C@H]2CCCCN2C)C(C)C)OC(C)=O)n1)NC(=O)OCc1ccccc1
inactive: NCI/ADR-RES ovarian 13.9% [9.5 µM] | T-47D breast 78.8% [9.5 µM] | SW-620 colon 26.1% [9.5 µM] | MCF7 breast 27.8% [9.5 µM] | HCC-2998 colon 19.5% [9.5 µM]
active: BT-549 breast -28% [9.5 µM] | MDA-MB-435 melanoma -36% [9.5 µM] | HCT-116 colon 1.64% [9.5 µM] | KM12 colon 1.08% [9.5 µM]
